These results are taken from the supplement of paper PMC7411054.

What all share (details): treatment time: 24 h
Assay [1] deals with A549-ACTB-RAB5A. Put plainly: phenotypically active (imaging signature differs from DMSO and reproducible) at any of 0.3-9 uM (binary (1 = active, 0 = inactive)); higher = active. The gist of the method:
(§1)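 Phenotypic activity depended on meeting both a deviation and a reproducibility criterion. The fifteen gene-edited A549, HepG2 and WPMY1 reporter lines were treated at 0.3, 1, 3 or 9 µM for 24 h, four wells each, then imaged live with features normalised to solvent control wells. Deviation required ≥3 of 4 wells past the 95th percentile of control Euclidean distances, and reproducibility a median replicate Pearson correlation above the 95th percentile of non-replicates.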

A further assay deals with A549-CANX-COX4. Described as above. The gist of the method: as §1
Assay [2] has as its system A549-GM130-SQSTM1. The description is as above. The gist of the method: as §1
In assay [3] the test system is A549-TP53BP1-CLTA. The description is as above. The gist of the method: as §1
The next assay has as its system A549-TUBA1B-RELA. Described as above. The gist of the method: as §1
The subject of a further assay is HepG2-ACTB-RAB5A. The description is as above. Summed up: as §1
The test system of the next assay is HepG2-CANX-COX4. The assay is described as above. Summed up: as §1
Assay [4] has as its system HepG2-GM130-SQSTM1. Described as above. Summed up:
as §1

In the next assay the test system is HepG2-TP53BP1-CLTA. The description is as above. The gist of the method: as §1
For assay [5], the system named is HepG2-TUBA1B-RELA. The description is as above. The gist of the method: as §1
A further assay relates to WPMY1-ACTB-RAB5A. The assay is described as above. The gist of the method: as §1
The next assay has as its system WPMY1-CANX-COX4. The assay is described as above. The gist of the method: as §1
Another assay concerns WPMY1-GM130-SQSTM1. The assay is described as above. Summed up: as §1
Another assay concerns WPMY1-TP53BP1-CLTA. The assay is described as above. The gist of the method:
as §1

Another assay deals with WPMY1-TUBA1B-RELA. The assay is described as above. Summed up:
as §1

In assay [6] the test system is A549-ACTB-RAB5A. Put plainly: lowest phenotypically active concentration; higher = less potent. Summed up: as §1
The subject of assay [7] is A549-GM130-SQSTM1. Described as above. The gist of the method:
as §1

Assay [8] deals with A549-TP53BP1-CLTA. Described as above. The gist of the method:
as §1

Assay [9] relates to HepG2-GM130-SQSTM1. The assay is described as above. Summed up: as §1
In assay [10] the test system is HepG2-TUBA1B-RELA. The assay is described as above. Summed up: as §1

Turning to `Nc1ccncc1` [dalfampridine], the phenotypically active in the assay with A549-ACTB-RAB5A [1], in the assay with A549-CANX-COX4, in the assay on A549-GM130-SQSTM1 [2], in the assay on A549-TP53BP1-CLTA [3], with A549-TUBA1B-RELA and in the assay with HepG2-ACTB-RAB5A was 0 (inactive) each time. For the same compound, the phenotypically active with HepG2-CANX-COX4, with HepG2-GM130-SQSTM1 [4], in the assay with HepG2-TP53BP1-CLTA, in the assay with HepG2-TUBA1B-RELA [5], in the assay on WPMY1-ACTB-RAB5A and with WPMY1-CANX-COX4 was 0 (inactive) each time. For the same compound, the phenotypically active in the assay on WPMY1-GM130-SQSTM1, in the assay on WPMY1-TP53BP1-CLTA and in the assay with WPMY1-TUBA1B-RELA was 0 (inactive) throughout.
As for `COC(=O)[C@@]1(O)C[C@H]2O[C@]1(C)n1c3ccccc3c3c4c(c5c6ccccc6n2c5c31)C(=O)NC4`, the “lowest phenotypically active concentration” value in the assay on A549-ACTB-RAB5A [6], in the assay on A549-GM130-SQSTM1 [7], in the assay with A549-TP53BP1-CLTA [8], in the assay with HepG2-GM130-SQSTM1 [9] and in the assay with HepG2-TUBA1B-RELA [10] was at most 0.3 µM each time. The phenotypically active in the assay with A549-ACTB-RAB5A [1], in the assay on A549-CANX-COX4, in the assay on A549-GM130-SQSTM1 [2], in the assay on A549-TP53BP1-CLTA [3], in the assay on A549-TUBA1B-RELA and with HepG2-ACTB-RAB5A was 1 (active) each time. The phenotypically active in the assay on HepG2-CANX-COX4, in the assay with HepG2-GM130-SQSTM1 [4], in the assay on HepG2-TP53BP1-CLTA, with HepG2-TUBA1B-RELA [5], in the assay on WPMY1-ACTB-RAB5A and in the assay on WPMY1-CANX-COX4 was 1 (active) throughout. Besides, the phenotypically active with WPMY1-GM130-SQSTM1, in the assay on WPMY1-TP53BP1-CLTA and with WPMY1-TUBA1B-RELA was 1 (active) in each case.
Turning to `C[C@]12CC[C@H](O)C[C@H]1CC[C@@H]1[C@@H]2C[C@@H](O)[C@]2(C)[C@@H](C3=CC(=O)OC3)CC[C@]12O` [Digoxigenin], the “lowest phenotypically active concentration” value was at most 0.3 µM in the assay on A549-ACTB-RAB5A [6]; at most 0.3 µM in the assay with A549-GM130-SQSTM1 [7]; at most 0.3 µM in the assay on A549-TP53BP1-CLTA [8]; 3 µM in the assay on HepG2-GM130-SQSTM1 [9]; 1 µM in the assay on HepG2-TUBA1B-RELA [10]. Also, the phenotypically active in the assay with A549-ACTB-RAB5A [1], in the assay on A549-CANX-COX4, in the assay on A549-GM130-SQSTM1 [2], in the assay on A549-TP53BP1-CLTA [3], with A549-TUBA1B-RELA and with HepG2-ACTB-RAB5A was 1 (active) in each case. Besides, the phenotypically active with HepG2-CANX-COX4, with HepG2-GM130-SQSTM1 [4], in the assay with HepG2-TP53BP1-CLTA, with HepG2-TUBA1B-RELA [5], in the assay with WPMY1-ACTB-RAB5A and with WPMY1-CANX-COX4 was 1 (active) throughout. For the same compound, the phenotypically active in the assay with WPMY1-GM130-SQSTM1, with WPMY1-TP53BP1-CLTA and with WPMY1-TUBA1B-RELA was 1 (active) in each case.
For the compound `OCC[N+]12CN3CN(CN(C3)C1)C2`, the phenotypically active with A549-ACTB-RAB5A [1], in the assay with A549-CANX-COX4, with A549-GM130-SQSTM1 [2], in the assay with A549-TP53BP1-CLTA [3], with A549-TUBA1B-RELA and in the assay on HepG2-ACTB-RAB5A was 0 (inactive) throughout. Moreover, the phenotypically active with HepG2-CANX-COX4, in the assay on HepG2-GM130-SQSTM1 [4], in the assay on HepG2-TP53BP1-CLTA, with HepG2-TUBA1B-RELA [5], in the assay on WPMY1-ACTB-RAB5A and in the assay on WPMY1-CANX-COX4 was 0 (inactive) throughout. Also, the phenotypically active with WPMY1-GM130-SQSTM1, in the assay on WPMY1-TP53BP1-CLTA and in the assay on WPMY1-TUBA1B-RELA was 0 (inactive) throughout.
On to `COc1ccc(C[C@H]2NC[C@H](O)[C@H]2OC(C)=O)cc1` [Anisomycin], for which the “lowest phenotypically active concentration” value in the assay with A549-ACTB-RAB5A [6], in the assay with A549-GM130-SQSTM1 [7], with A549-TP53BP1-CLTA [8], in the assay on HepG2-GM130-SQSTM1 [9] and in the assay with HepG2-TUBA1B-RELA [10] was at most 0.3 µM in each case. Also, the phenotypically active in the assay on A549-ACTB-RAB5A [1], in the assay with A549-CANX-COX4, in the assay with A549-GM130-SQSTM1 [2], with A549-TP53BP1-CLTA [3], in the assay on A549-TUBA1B-RELA and in the assay with HepG2-ACTB-RAB5A was 1 (active) throughout. In addition, the phenotypically active in the assay on HepG2-CANX-COX4, in the assay on HepG2-GM130-SQSTM1 [4], in the assay with HepG2-TP53BP1-CLTA, with HepG2-TUBA1B-RELA [5], with WPMY1-ACTB-RAB5A and in the assay on WPMY1-CANX-COX4 was 1 (active) throughout. The phenotypically active in the assay with WPMY1-GM130-SQSTM1, in the assay with WPMY1-TP53BP1-CLTA and in the assay with WPMY1-TUBA1B-RELA was 1 (active) each time.
